Source: PubChem
miR122 inh: activators of miR-122 sensor in Huh7 cells. Huh7 psiCHECK-miR122 Renilla luciferase sensor, 48 h. activation, % at 12.5 µM. 340,000 tested, 0.14% active;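 active = mean activation of 30% or more, with every replicate also reaching 30%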;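 note: higher luciferase signal means stronger suppression of miR-122 activity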
Of the large screens only hits and unclear results are named; the others gave an inactive call. This excerpt belongs to a sample that is enriched for hits.

CO[C@H]1CN(C)C(=O)c2cc(NC(=O)c3nc4ccccc4s3)ccc2OC[C@@H](C)N(Cc2ccncc2)C[C@H]1C	none
CN1C(=O)c2cc(NC(=O)Cc3cccs3)ccc2OC[C@@H]2O[C@H](CC(=O)NCC3CCCCC3)CC[C@@H]21	none
C[C@H]1CN([C@@H](C)CO)C(=O)c2cc(/C=C/c3ccccc3)cnc2O[C@@H]1CN(C)C(=O)c1cccnc1	none
C[C@H]1CN([C@@H](C)CO)C(=O)c2cc(C#CCc3ccccc3)cnc2O[C@H]1CN(C)Cc1cccc(C(=O)O)c1	none
CCCN(C)C[C@@H]1Oc2ncc(-c3ccccc3OC)cc2C(=O)N([C@H](C)CO)C[C@H]1C	none
C[C@H](NC(=O)C[C@@H]1CC[C@H]2[C@H](COc3ccc(NS(=O)(=O)c4ccc(Cl)cc4)cc3C(=O)N2C)O1)c1ccccc1	miR122 inh 36.7
C[C@H](NC(=O)C[C@H]1CC[C@@H]2[C@@H](COc3ccc(NS(=O)(=O)c4ccc(Cl)cc4)cc3C(=O)N2C)O1)c1ccccc1	miR122 inh 45.0
CC(=O)Nc1ccc2c(c1)C(=O)N(C)[C@@H]1CC[C@@H](CC(=O)NCc3ccc(Cl)cc3)O[C@H]1CO2	miR122 inh 68
CCCN1C[C@H](C)[C@H](OC)CN(C)C(=O)c2ccc(NS(C)(=O)=O)cc2OC[C@@H]1C	none
COc1ccccc1C(=O)Nc1ccc2c(c1)C(=O)N(C)[C@H]1CC[C@H](CC(=O)NCc3ccc(Cl)c(Cl)c3)O[C@@H]1CO2	none
COc1ccc(C#Cc2ccc3c(c2)O[C@@H](CN(C)C)[C@@H](C)CN([C@H](C)CO)S3(=O)=O)cc1	none
CC(C)c1ccc(NC(=O)C[C@H]2CC[C@H]3[C@@H](COc4ccc(NC(=O)Nc5ccc(F)c(F)c5)cc4C(=O)N3C)O2)cc1	miR122 inh 45.0
C[C@H](CO)N1C[C@H](C)[C@H](CN(C)C(=O)NC2CCCCC2)Oc2ncc(-c3cccc(C(F)(F)F)c3)cc2C1=O	miR122 inh 33
COc1cccc(-c2nn(-c3ccccc3)cc2CO)c1	miR122 inh 33.9
CC(C)CC#Cc1cnc2c(c1)C(=O)N([C@H](C)CO)C[C@@H](C)[C@H](CN(C)C(=O)Nc1ccccc1F)O2	none
COCC#Cc1cnc2c(c1)C(=O)N([C@H](C)CO)C[C@@H](C)[C@@H](CN(C)C(=O)Nc1ccc(OC)cc1)O2	none
O=C(c1ccc(F)cc1)N1C[C@H]2[C@@H](c3ccccc31)[C@@H](CO)N2C(=O)c1ccc(F)cc1	none
CCn1c(SCC(=O)Nc2ccc(N3CCOCC3)cc2)nnc1-c1ccc(OC)cc1	none
CCCC#Cc1cnc2c(c1)C(=O)N([C@@H](C)CO)C[C@@H](C)[C@H](CN(C)C(=O)C1CC1)O2	none
C[C@@H]1CN([C@H](C)CO)C(=O)c2cc(C#CCc3ccccc3)cnc2O[C@H]1CN(C)Cc1cccc(C(=O)O)c1	none
CC(C)CC#Cc1cnc2c(c1)C(=O)N([C@@H](C)CO)C[C@@H](C)[C@H](CN(C)C(=O)C1CCCCC1)O2	none
C[C@@H]1CN([C@H](C)CO)C(=O)c2cccc(NC(=O)Nc3ccccc3)c2O[C@H]1CN(C)Cc1ccc(C(F)(F)F)cc1	none
COc1cccc(-c2cnc3c(c2)C(=O)N([C@@H](C)CO)C[C@@H](C)[C@H](CN(C)Cc2ccccc2)O3)c1	none
COc1cccc(S(=O)(=O)N(C)C[C@@H]2Oc3ncc(C#Cc4ccccc4)cc3C(=O)N([C@H](C)CO)C[C@@H]2C)c1	none
C[C@H](CO)N1C[C@H](C)[C@H](CN(C)Cc2ccc(F)cc2)Oc2ncc(-c3ccccc3)cc2C1=O	none
C[C@@H]1CN([C@@H](C)CO)C(=O)c2cc(C#Cc3ccc(F)cc3)cnc2O[C@H]1CN(C)C(=O)c1ccccc1F	none
C[C@@H]1CN([C@H](C)CO)S(=O)(=O)c2ccc(/C=C/c3ccccc3)cc2O[C@@H]1CN(C)C(=O)c1ccccc1	none
C[C@H](CO)N1C[C@H](C)[C@@H](CN(C)C(=O)CN(C)C)Oc2ncc(C#C[C@@H](C)O)cc2C1=O	none
CO[C@@H]1CN(C)C(=O)c2cc(NC(=O)C3CCOCC3)ccc2OC[C@@H](C)N(C)C[C@H]1C	none
O=C(C1CC1)N(CCN(C(=O)C1CC1)c1ccccc1)c1ccccc1	miR122 inh 30
COc1ccc(C#Cc2ccc([C@H]3[C@H](CO)N4CCCCN(C(=O)Nc5ccccc5)C[C@@H]34)cc2)cc1	miR122 inh 35
CCCNC(=O)N(C)C[C@@H]1Oc2ncc(C#CCC3CCCC3)cc2C(=O)N([C@H](C)CO)C[C@@H]1C	none
CCC(=O)Nc1ccc2c(c1)OC[C@H](C)NC[C@@H](C)[C@H](OC)CN(C)C2=O	none
CC(C)NC(=O)N(C)C[C@H]1Oc2ncc(C3=CCCCC3)cc2C(=O)N([C@@H](C)CO)C[C@H]1C	none
C[C@H](CO)N1C[C@H](C)[C@H](CN(C)Cc2ccc(F)cc2)Oc2cc(C#Cc3ccccn3)ccc2S1(=O)=O	none
CCCNC(=O)C[C@H]1CC[C@H]2[C@@H](COc3ccc(NC(=O)c4cc(F)cc(F)c4)cc3C(=O)N2C)O1	miR122 inh 53.3
C/C=C/c1cnc2c(c1)C(=O)N([C@H](C)CO)C[C@H](C)[C@H](CN(C)C(=O)Nc1cccc(OC)c1)O2	none
C[C@@H]1CN([C@@H](C)CO)S(=O)(=O)c2ccc(C#CC3CC3)cc2O[C@H]1CN(C)Cc1ccccn1	none
C[C@@H]1CN([C@@H](C)CO)C(=O)c2cc(-c3cccc(F)c3)cnc2O[C@H]1CN(C)Cc1cncnc1	none
CN1C(=O)c2cc(NC(=O)c3cccs3)ccc2OC[C@@H]2O[C@@H](CC(=O)NCCN3CCCCC3)CC[C@H]21	miR122 inh 83.3
CCCC(=O)Nc1ccc2c(c1)OC[C@H](C)N(C(C)=O)C[C@H](C)[C@H](OC)CN(C)C2=O	none
